APOBEC3A inh: APOBEC3A ssDNA deaminase inhibitors, primary screen, selectivity assay for APOBEC3G inhibitor project, biochemical, FAM/TAMRA oligo cleavage fluorescence; 0.41% of 330,000 active; recombinant A3A, FAM/TAMRA ssDNA deamination fluorescence; AID 493011, 2011; inhibition, % at 20 µM; DNA dC->dU-editing enzyme APOBEC-3A (Homo sapiens), P31941;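 active = at least 40% inhibition at 20 µM here, with at most 30% in a related deaminase screen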;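 note: plate controls were A3A with DMSO for no effect and wells lacking A3A enzyme for full effect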
Target sequence (P31941 whole entry, looked up): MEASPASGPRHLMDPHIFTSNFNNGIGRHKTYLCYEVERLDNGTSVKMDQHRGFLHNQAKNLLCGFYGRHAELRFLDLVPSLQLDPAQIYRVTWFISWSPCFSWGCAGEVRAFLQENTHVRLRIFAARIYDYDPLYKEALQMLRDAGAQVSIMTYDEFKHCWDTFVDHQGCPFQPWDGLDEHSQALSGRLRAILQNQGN
PHOSPHO1 block: PubChem AID 1565 | 1.1% of 290,000 active | recombinant PHOSPHO1, absorbance phosphatase assay | inhibition, % at 13.3 µM; in the data active = inhibition above about 60%
Target sequence (Q8TCT1 whole entry, looked up): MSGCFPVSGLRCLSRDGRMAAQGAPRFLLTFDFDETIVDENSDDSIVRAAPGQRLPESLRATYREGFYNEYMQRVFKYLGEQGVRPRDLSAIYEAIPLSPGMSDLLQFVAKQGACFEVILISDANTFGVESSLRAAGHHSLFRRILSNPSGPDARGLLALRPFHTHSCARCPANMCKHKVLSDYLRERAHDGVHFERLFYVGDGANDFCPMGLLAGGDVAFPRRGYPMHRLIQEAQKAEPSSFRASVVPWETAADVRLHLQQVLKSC
A3G deaminase: APOBEC3G DNA deaminase inhibitors, primary screen, biochemical, fluorescence, single-stranded DNA substrate, uHTS; DNA dC->dU-editing enzyme APOBEC-3G (Homo sapiens), Q9HC16; inhibition, % at 20 µM; recombinant A3G, ssDNA deamination FAM/TAMRA fluorescence; 0.28% of 330,000 active; AID 493012, 2011;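 active = inhibition of at least 40% at 20 µM, with no more than 30% in the related APOBEC3A deaminase screen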;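 note: plate controls were DMSO wells with A3G for no effect and wells lacking A3G enzyme for full effect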
ALR H2O2 inh: inhibitors of human ALR sulfhydryl oxidase, primary screen, biochemical, H2O2 detection, HRP-luminol luminescence, single point. FAD-linked sulfhydryl oxidase ALR (Homo sapiens), P55789. purified ALR, DTT oxidation. inhibition, % (no concentration beside the values). 3.8% of 290,000 active. AID 485317, 2010;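 active = mean replicate inhibition above about 79%, with every replicate also reaching it, limit read from the data; inconclusive = only one of the two criteria met; inactive = mean below limit and not every replicate reaching it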
Target sequence (P55789 whole entry, looked up): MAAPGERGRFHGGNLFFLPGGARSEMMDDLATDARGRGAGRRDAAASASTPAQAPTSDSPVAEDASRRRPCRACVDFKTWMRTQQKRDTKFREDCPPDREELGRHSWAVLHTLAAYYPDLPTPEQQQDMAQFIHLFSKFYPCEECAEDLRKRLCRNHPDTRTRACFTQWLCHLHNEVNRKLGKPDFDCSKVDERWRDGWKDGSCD
aDG glyco up: activators of alpha-DG glycosylation, primary screen, uHTS, Pro5-aDG cells, AlphaScreen | alpha-DG glycosylation AlphaScreen (IIH6); 0% Pro5, 100% B10-LARGE cell signal | activation, % at 10 µM | 0.22% of 360,000 active;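 active = activation of at least 8% versus controls, or a plate z-score of at least 8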;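 note: Pro5 are CHO cells carrying HIG-tagged alpha-DG that lacks glycosylation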
rCAG binder: binders of r(CAG) RNA repeats, primary screen, biochemical, fluorescence; r(CAG) RNA repeat, TO-PRO-1 dye displacement fluorescence; inhibition, % at 3 µM; 1.3% of 370,000 active;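 active = inhibition above the plate cutoff, the mean of all test compounds on that plate plus 3 SD, cut at about 35% in these data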;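 note: 0% = DMSO alone and 100% = 100 µM mitoxantrone as full dye displacement; higher means more dye released from RNA so lower well fluorescence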
Starred values were filed as active, the others as inactive; ? = inconclusive; nt = no result given. Rows were chosen to be rich in hits. Some 5.4% of all compounds tested hit in one or more screens of this group.

SMILES	APOBEC3A inh	PHOSPHO1 block	A3G deaminase	ALR H2O2 inh	aDG glyco up	rCAG binder
CCCCN(C=O)c1c(CC)nc2ccc(C(=O)NCCOc3ccc(OC)cc3)cn12	nt	nt	nt	nt	0.0	-1.0
CCCC(=O)Nc1ccc2nc(SCC(=O)Nc3nccs3)sc2c1	27.8	52.0	15.5	98.8*	0.0	0.1
O=C(NC1CCCCN(Cc2ccc(OC(F)(F)F)cc2)C1=O)c1ccc2ccccc2c1 (centres undefined)	nt	nt	nt	nt	nt	2.2
COc1ccc(/C(C)=N/NC(=O)Cc2c(C)nc(C)[nH]c2=O)cc1	1.2	14.0	-1.3	4.5	-0.3	5.0
CCc1nnc(NC(=O)CSc2nnc(COc3ccccc3C)o2)s1	0.8	97.1*	-3.1	-8.0	0.0	7.7
CCOC(=O)C1CCN(Cc2cnc(Oc3ccc(N)cc3)s2)CC1	0.8	18.6	0.5	97.8*	-0.2	-6.2
Cc1cc(N2CCN(C(=O)OC(C)(C)C)C[C@@H]2C)ccc1N1CCN(Cc2ccccc2)[C@@H](C)C1	nt	nt	nt	nt	nt	5.2
CCc1nnc(NC(=O)CSc2ccc(-c3ccco3)nn2)s1	24.1	72.1*	12.9	-5.0	0.1	-0.8
CCOc1ccc(C(=O)OCC(=O)N2CC(C)OC(C)C2)cc1OCC (centres undefined)	1.1	-13.0	-3.4	-2.2	0.0	-0.7
CC(=O)Nc1sc(N/N=C\c2ccc(O)cc2)nc1-c1cccs1	0.5	-42.3	-4.7	91.3*	0.5	21.8
COc1ccc(-n2c(=S)[nH]c3cc(C(=O)NC4CCCCC4)ccc3c2=O)c(OC)c1	1.0	28.5	-17.0	91.1*	0.2	0.4
CC1=NN(c2ccccc2)C(=O)/C1=C/c1cccc(C)c1	-3.1	19.7	-11.3	94.4*	0.2	25.7
O=C(Nc1ccc(O)cc1)C1CCCN1S(=O)(=O)c1ccc(F)cc1 (centres undefined)	-3.3	-7.3	-7.9	98.2*	0.0	2.5
CN(C)[C@@H]1CCN(c2cccc3c2S(=O)(=O)N2CC[C@@H](C2)O3)C1	nt	nt	nt	nt	nt	2.6
C=CCN1[C@@H](CC(C)C)COc2cccc(N3CCSCC3)c2S1(=O)=O	nt	nt	nt	nt	nt	2.1
CC(=O)Nc1ccc(Nc2nnc(-c3ccc(O)cc3)c3ccccc23)cc1	-5.6	41.1	0.0	84.1*	-0.2	1.4
O=c1ccsn1Cc1ccccc1	-3.8	28.4	4.8	97.9*	-0.6	1.1
COc1cccc(OC[C@@H](O)CN2CCC(C(O)(c3ccccc3)c3ccccc3)CC2)c1	nt	nt	nt	nt	nt	-1.0
CCC1CC(=O)CCN1S(=O)(=O)c1ccc(C)cc1 (centres undefined)	nt	nt	nt	nt	-0.1	0.4
CC(=O)c1cc(CC=C(C)C)c(O)c(CC=C(C)C)c1O	-6.5	-14.5	-4.9	nt	-0.2	-2.8
c1ccc2c(c1)OCC(c1nnc3sc(-c4cnccn4)nn13)O2 (centres undefined)	10.3	58.0	1.3	-24.2	-0.2	11.5
C=CCOc1ccc(CNn2cn[nH]c2=S)cc1OC	-2.7	53.1	15.2	-21.8	-0.1	2.7
CSc1nc(O)c(C(c2ccc(C)cc2)c2c(O)nc(SC)[nH]c2=O)c(=O)[nH]1	0.2	8.5	-3.5	89.2*	-0.1	-0.5
COCOCCn1cc(CN2CCS(=O)(=O)N(Cc3ccc(-c4ccc(OC)c(OC)c4)cc3)C(CC(C)C)C2=O)nn1 (centres undefined)	nt	nt	nt	nt	-0.1	5.0
C=CCO[C@H]1CN(C(=O)OC)[C@@H](c2ccccc2Br)C[C@H]1OCC=C	nt	nt	nt	nt	nt	-3.5
SMILES	APOBEC3A inh	PHOSPHO1 block	A3G deaminase	ALR H2O2 inh	aDG glyco up	rCAG binder
O=[N+]([O-])c1ccccc1/C=N/NC1=NCCCCC1	4.5	-33.1	-4.0	-3.1	-0.1	-3.0
CCOC(=O)c1[nH]c2cc(OC)c(OC)cc2c1NC(=O)CN(C)C1CCCCC1	1.8	14.4	-10.6	97.0*	-0.5	3.6
Cn1cc(-c2cccc3[nH]cc(-c4ccccc4)c23)c2ccccc21	nt	nt	nt	nt	nt	10.5
O=C(Cc1cccs1)N1CCCC(c2nc3c(nnn3Cc3ccccc3Cl)c(=O)[nH]2)C1 (centres undefined)	-1.7	-51.0	-3.4	-6.7	0.0	2.4
O=C(N[C@H](C(=O)N1CCC[C@H]1C(=O)NCc1ccccc1)c1ccccc1)c1ccc(Cl)cc1Cl	nt	nt	nt	nt	nt	0.9
O=C(CCC1N=C2c3ccccc3N=C(SCc3ccc(F)cc3)N2C1=O)NCc1ccco1 (centres undefined)	1.0	-14.6	1.3	-24.5	0.3	0.2
C=CC[n+]1c(-c2ccc(Cl)cc2Cl)csc1Nc1c(C)n(C)n(-c2ccccc2)c1=O	4.0	3.5	-4.5	94.2*	1.1	-5.5
CC1=C(C)CS(=O)N(S(=O)(=O)c2ccccc2)C1 (centres undefined)	2.1	0.3	9.2	98.8*	-0.2	-0.7
Cc1ccnc(Nc2nc(-c3ccc(O)cc3O)cs2)c1	-8.9	nt	-11.8	99.1*	0.1	30.2
CCOc1ccc(NC(=O)Nc2nc3ccc(S(C)(=O)=O)cc3s2)cc1	-0.6	21.2	-9.0	-16.5	-0.3	38.9*
Cc1ccccc1N(CC(=O)Nc1ccc(S(=O)(=O)N2CCOCC2)cc1)S(C)(=O)=O	-0.8	62.8*	-4.7	-0.3	-0.1	-1.2
CCN(CCNC(=O)C1CCN(S(=O)(=O)c2cccc3nsnc23)CC1)c1ccccc1	-2.2	19.4	-0.5	98.6*	0.8	0.5
COc1cc(C2Nc3cccc4cccc(c34)N2)cc(OC)c1O	7.7	0.5	23.3	6.7	-0.3	36.0*
NC(=S)NNc1cccc(Cl)c1	-2.8	38.6	-4.0	97.9*	0.1	-0.3
CN(C)S(=O)(=O)c1ccc(NC(=O)CSc2ncnc3ccccc23)cc1	10.4	4.1	-3.7	nt	-0.5	6.1
COc1ccc(C#Cc2ccc3c(c2)[C@H]2[C@H](CCN2S(=O)(=O)c2ccccc2F)[C@H](CO)N3C)cc1	nt	nt	nt	nt	nt	12.2
Cc1ccccc1Cn1cc(CN2[C@@H](CC(C)C)COc3cc(Br)ccc3S2(=O)=O)nn1	nt	nt	nt	nt	nt	0.7
O=C(CSCC(=O)N1CCCCC1)OCC(=O)c1c[nH]c2ccccc12	1.2	1.8	-1.9	98.3*	-0.2	1.1
Cc1[nH]n(-c2cccc(Cl)c2)c(=O)c1-c1ccccc1	-1.3	15.0	0.4	84.3*	-0.3	9.9
CN(C)c1ccc(/C=N/NC(=O)c2ccccn2)cc1	0.0	15.7	-6.2	87.5*	0.1	-5.9
CCCC[C@H]1C2CC(OC(=O)Nc3ccccc3)C(C2)[C@H]2CCCCN21 (some centres undefined)	nt	nt	nt	nt	nt	0.4
O=C(O)c1ccc(-n2c(-c3ccccc3)n[nH]c2=S)cc1	-4.0	-15.6	-1.0	64.1	-0.1	-1.8
COc1ccccc1NC(=S)NNC(=O)c1cc(C)n(C)n1	1.2	69.6*	0.3	77.0*	-0.1	0.3
O=C(Nc1ccc(S(=O)(=O)N2CCOCC2)cc1)c1ccc2c(c1)S(=O)(=O)c1ccccc1C2=O	0.5	42.1	-3.6	-1.8	0.2	0.0
